Screening results (PubChem BioAssay)
PNC assembly inh = perinucleolar compartment assembly inhibition; 140,000 tested, 3.1% active; PC3M PTB-GFP, PNC prevalence imaging, 16 h; active compounds read low; activity change (PNC), negative = inhibition, % at 10 µM; AID 2417;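 active = readout at or below -70, meaning at least 70% loss of cells showing the perinucleolar compartment, a nuclear body marking cancer cells; inconclusive = readout between -30 and a set limit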;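 also: plate controls were DMSO wells for no effect and camptothecin positive control wells for full effect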
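Read-out is percentage of cells bearing a perinucleolar compartment, from automated 20x imaging of fixed, Hoechst-stained PC3M PTB-GFP cells. Cells were seeded 4 h, then exposed 16 h to compound (23 nl of library stock) in duplicate plates.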
ALDH1A1 block = ALDH1A1 (human) enzyme inhibition; P00352; Purified ALDH1A1, NADH fluorescence, propionaldehyde substrate; Potency, µM (highest dose often 75.3 µM), without a hit: at the top dose activity, negative = inhibition, hits mostly inhibitors; 220,000 tested, 7.3% active; AID 1030;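 also: potency is read from the fitted curve at half-maximal effect; plate controls were no enzyme wells and a reference inhibitor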
Target sequence (P00352 whole entry, looked up): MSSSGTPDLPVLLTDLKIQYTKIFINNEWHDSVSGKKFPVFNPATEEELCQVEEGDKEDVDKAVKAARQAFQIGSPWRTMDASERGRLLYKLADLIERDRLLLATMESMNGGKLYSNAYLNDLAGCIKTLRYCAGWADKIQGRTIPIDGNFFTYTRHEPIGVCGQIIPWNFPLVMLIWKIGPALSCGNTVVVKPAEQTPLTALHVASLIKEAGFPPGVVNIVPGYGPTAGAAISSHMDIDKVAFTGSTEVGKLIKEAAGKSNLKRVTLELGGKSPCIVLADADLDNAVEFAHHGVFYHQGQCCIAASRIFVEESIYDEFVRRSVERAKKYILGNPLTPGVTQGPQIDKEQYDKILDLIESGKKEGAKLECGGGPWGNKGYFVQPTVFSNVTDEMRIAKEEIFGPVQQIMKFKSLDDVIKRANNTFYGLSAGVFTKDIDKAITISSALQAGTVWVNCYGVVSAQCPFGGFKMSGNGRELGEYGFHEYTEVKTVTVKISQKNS
HPGD inh = blocks human HPGD enzyme activity; P15428; purified HPGD, NADH fluorescence kinetic, PGE2 substrate; Potency, µM, for the others: at the top dose activity change, negative = inhibition, most hits filed as inhibitors; 150,000 tested, 4.3% active; AID 894; also: potency is read from the fitted curve at half-maximal effect
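NADH formation kinetics: reaction with 30 uM PGE2 and 1 mM NAD+ (final), 20 nM enzyme, Tris-HCl pH 8 with Tween 20, after 15 min compound preincubation at room temperature. Fluorescence change, last versus first of five reads.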
An asterisk follows results filed as active; i = inactive; ? = inconclusive; . = no result given; [ ] = another dose, or the depositor's remark. In the library only some 11% were active in any assay of this set; here they are far more common. Unless noted, calls follow the shape of the dose curve; as a rule, active = well fitted inhibition curve with a large enough effect (not every such curve was filed as active); inconclusive = small, poorly fitted or top-dose-only effect, or another doubt; inactive = no such curve, though single readings can be large or run the other way. Unless noted, % is scaled to controls: 0 for no effect and ±100 for the full control effect.

SMILES	PNC assembly inh	ALDH1A1 block	HPGD inh
CCCCCN(C(=O)NC(=O)Nc1ccccc1C)S(=O)(=O)c1ccccc1	-3.1	-12.3%	7.2%
CC(=O)Nc1nc(C2COc3ccccc3O2)cs1 (stereo unspecified)	?	13.3%	-10.7%
O=C(CCN1CCN(c2ccccc2F)CC1)Nc1ccccc1F	?	1.3%	-0.3%
COc1cc(C(=O)Nc2cc(C)ccn2)cc(OC)c1OC	-14.6	15.6%	-13.0%
O=C(O)CCc1nn2c3ccccc3nc2n(Cc2ccccc2)c1=O	.	3.8%	.
c1ccc(CCc2nn3c(-c4ccncc4)nnc3s2)cc1	?	10µM*	5.01µM*
CN(C)CCCN=C(N)N	.	4.8%[13.5 µM]	-4.7%
COC(=O)c1c(OC)cc2c(c1C)Oc1c(Cl)c(OC(C)=O)c(Cl)c(C)c1C(=O)O2	.	-7.4%	-8.8%
Cc1ccc(C(C)C)c(OCc2n[nH]c(=S)o2)c1	.	-0.2%	.
COc1cccc(-c2csc(N3CCN(C(=S)Nc4ccc(Cl)cc4)CC3)n2)c1	100.0	0.0891µM*	-21.4%
Oc1c(C(c2cccs2)N2CCN(c3ccccc3)CC2)ccc2cccnc12 (stereo unspecified)	?	2µM*	1.78µM*
CCCCC(=O)N(CCOC)c1nnc(-c2ccc(OC)cc2)s1	38.5	?	-13.8%
COC(=O)c1sc(S(=O)(=O)Nc2ccc(Br)cc2)c(C(=O)OC)c1C	-21.8	?	-4.1%
O=C(CCN1C(=O)/C(=C/C=C/c2ccccc2)SC1=S)Nc1ccccn1	.	0.9%	.
O=C(Nc1ccc(C(=O)N2CCOCC2)cc1)Nc1ccc(Cl)cc1Cl	.	-6.4%	.
Cc1cc(C)nc(-n2nc(C)cc2NC(=O)CN2CCc3ccccc3C2)n1	-22.8	25.1µM*	3.9%
O=C(NNC(=O)C1[C@H]2CCCC[C@@H]12)NC1CCCCC1 (stereo partly specified)	39.3	-9.2%	-13.1%
CCCSc1nnc(-c2cnn(-c3ccccc3)c2-n2cccc2)n1C	23.8	?	17.8µM*
N#CCSc1ccc(-c2nc3ccccc3[nH]2)cn1	.	-4.3%	.
CCCN1CCN(c2ncnc3c2nnn3Cc2ccccc2)CC1	4.4	10µM*	25.1µM*
O=C1CC(c2ccccc2O)Oc2ccc(O)cc21 (stereo unspecified)	.	-1.5%	-26.1%
O=C(O)CNc1nc(Cl)ccc1[N+](=O)[O-]	46.3	7.3%	-5.5%
O=C(O)/C(=C\c1ccc(Cl)c([N+](=O)[O-])c1)c1ccc(S(=O)(=O)N2CCCCC2)s1	.	0.501µM*	.
O=C(CC(c1ccccc1)c1ccccc1)NCC1CCCO1 (stereo unspecified)	22.1	-3.4%	7.94µM*
O=C(c1ccco1)N1CCN(c2cc(C(F)(F)F)nc3ncnn23)CC1	-16.2	4.0%	.
SMILES	PNC assembly inh	ALDH1A1 block	HPGD inh
O=C(NNS(=O)(=O)c1ccccc1)c1cccnc1	.	8.3%[13.5 µM]	-7.3%
CCCn1c(C)nc2c(NCCN3CCOCC3)nc(C)nc21	.	8.4%	-10.7%
Cc1cc(C)c2cc(C#N)c(NCCCNC(=O)CCC(=O)O)nc2c1	-87.2*	?	?
Cc1[nH]nc2c1C(c1ccsc1C)C(C#N)=C(N)O2 (stereo unspecified)	1.4	-8.4%	-9.3%
O=c1oc(/C=C/c2ccco2)nc2sc3c(c12)CCC3	69.2	1.1%	-4.6%
O=c1cc(-c2ccccc2O)oc2ccc3ccccc3c12	.	3.0%	-1.5%
Cc1n[nH]c(=O)n1-c1cccc(C(F)(F)F)c1	4.5	9.1%	1.3%
C/C(=N\Nc1cccc(C(=O)O)c1)c1ccc(Cl)s1	.	-4.6%	.
Cc1cc(C(F)F)n2ncc(C(=O)O)c2n1	57.2	5.0%	-18.2%
Cc1cccc(/C(N)=N/OC(=O)COc2ccc(Cl)cc2)c1	.	10.9%	.
Cc1ccc(C)c2c3c([nH]c12)-c1nonc1CC3	10.8	22.4µM*	-22.0%
Cc1ccc(NNC(=O)c2c(C)noc2C)cc1Cl	.	28.2µM*	.
COC(=O)c1ccc(CSc2nc3ccc(S(=O)(=O)N4CCOCC4)cc3[nH]2)cc1	?	-4.0%	28.2µM*
COc1ccc(/C=N/Nc2snc(SC)c2C#N)cc1OC	27.8	?	?
CCOC(=O)CSc1nnc(C)n1N	?	1.7%	-11.0%
CCOc1ccc(N2C(=O)CC(NCCc3c[nH]c4ccccc34)C2=O)cc1 (stereo unspecified)	.	11.2µM*	.
CC(=O)OCCCNc1cc(Sc2ccc(Cl)cc2)c2nonc2c1[N+](=O)[O-]	45.1	?	12.6µM*
C=CCn1c(N)c(C(=O)NCC2CCCO2)sc1=S (stereo unspecified)	-25.0	4.1%	-7.2%
Cn1c(Cn2c(=O)sc3ccccc32)nnc1SCC(=O)NCC1CCCO1 (stereo unspecified)	37.6	1.5%	-14.8%
Nc1nnc(SCC(=O)Nc2sc3c(c2C(=O)c2ccccc2)CCCC3)s1	31.2	12.6µM*	-19.8%
O=C(c1ccccc1)c1coc2c1C(=O)c1ccccc1C2=O	.	20µM*	.
COc1cc(C(=O)N/N=C/c2sc(=O)n(-c3ccccc3)c2Cl)cc(OC)c1OC	1.8	?	-0.6%
Cn1c(C2=C(O)CN(c3ccccc3)C2=N)nc2ccccc21	.	4.7%	.
CC(Cc1ccccc1)C(=O)NCC1CC1 (stereo unspecified)	.	2.6%	-6.1%
O=C(CSc1nnc(-c2ccncc2)n1Cc1ccco1)Nc1cccc(O)c1	.	4.1%	.
SMILES	PNC assembly inh	ALDH1A1 block	HPGD inh
COc1ccc(C(CNc2ccc(S(=O)(=O)N3CCCC3)cc2[N+](=O)[O-])N2CCCC2)cc1 (stereo unspecified)	?	?	-10.7%
CCN(CC)S(=O)(=O)c1cc(NC(=O)COC(=O)c2ccc(NC(=O)CC#N)cc2)ccc1C	.	4.9%	.
Cc1ccc(-n2nnnc2Sc2ccc(S(=O)(=O)NCCN(C)C)cc2[N+](=O)[O-])cc1	21.9	?	-21.8%
O=C(N/N=C/C=C\c1ccccc1[N+](=O)[O-])c1ccco1	.	-7.2%	.
Cc1oc(C)c2c(=O)ccc3c(c12)OC(N)=C(C#N)C3c1ccc(F)cc1 (stereo unspecified)	?	14.1µM*	25.1µM*
Cn1c(=O)[nH]c(=O)c2c1nc(Br)n2CCC(=O)c1ccccc1	-4.5	3.55µM*	-8.6%
Cc1ccnc(NC(=O)CCC(=O)N(CC(=O)NC2CCCCC2)Cc2cccs2)c1	.	9.3%	.
CCn1ncc(Br)c1C(=O)Nc1ccc(F)c([N+](=O)[O-])c1	26.7	-4.3%	-15.1%
O=C(CCl)c1ccc(Cc2ncc(C(F)(F)F)cc2Cl)s1	-18.5	0.708µM*	-22.0%
CCn1nnnc1SCC(=O)Nc1nc(C)c(C)s1	i	-1.8%	-17.1%
CCOC(=O)c1c(C)[nH]c(C2=NNC(=Nc3cccc(Cl)c3)SC2)c1C	-8.9	?	-11.9%
